Laboratory results: PubChem BioAssay (Tox21)
Values joined by “and” are separate entries in the source; they are usually repeats but may differ in a detail not shown here. Equal entries are not always repeated. Records with an inconclusive call do not appear. Entries that show only a call come without a potency. Active and inactive are the calls of the source. Unless noted, calls follow the shape of the dose curve; as a rule, active = well fitted curve in the direction sought with a large enough effect in the repeat runs; inconclusive = weak or mixed curves; inactive = flat fitted curve, though single readings scatter.

Tests used:
[1] = qHTS assay to test for compound auto fluorescence at 535 nm (green) in HEK293 cells (AID 720680); also: potency is read from the fitted curve at half-maximal effect
[2] = qHTS assay to test for compound auto fluorescence at 460 nm (blue) in HEK293 cell free culture (AID 720681); also: potency is read from the fitted curve at half-maximal effect
In short: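 Compounds were added to cell-free DMEM with 10% FBS and fluorescence read directly. The blue channel used 405 nm excitation and 460 nm emission, with triamterene as the reference fluorophore.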

[3] = qHTS assay to test for compound auto fluorescence at 535 nm (green) in HEK293 cell free culture (AID 720682); also: potency is read from the fitted curve at half-maximal effect
In short: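 Measurement is a direct plate read of green fluorescence (485 nm in, 535 nm out) after compound addition to serum-supplemented DMEM lacking cells, with fluorescein used to express intensities.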

[4] = qHTS assay to test for compound auto fluorescence at 590 nm (red) in HEK293 cell free culture (AID 720683); also: potency is read from the fitted curve at half-maximal effect
In short: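 Cell-free wells of DMEM with 10% FBS received compound, and intrinsic fluorescence was read at excitation/emission 540/590 nm. Values expressed as equivalence to Rose Bengal sodium.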

[5] = qHTS assay to test for compound auto fluorescence at 590 nm (red) in HepG2 cell free culture (AID 720684); also: potency is read from the fitted curve at half-maximal effect
In short: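 Compounds are added to culture medium (MEM, 10% FBS) lacking cells, then fluorescence is read at excitation 540 nm, emission 590 nm, with Rose Bengal sodium as the equivalency standard.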

[6] = qHTS assay to test for compound auto fluorescence at 460 nm (blue) in HepG2 cell free culture (AID 720685); also: potency is read from the fitted curve at half-maximal effect
In short: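 Compound (23 nL) or DMSO pinned into cell-free MEM with 10% FBS; blue fluorescence read at 405/460 nm excitation/emission, expressed as auto-fluorescence equivalency to triamterene.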

[7] = qHTS assay to test for compound auto fluorescence at 535 nm (green) in HepG2 cell free culture (AID 720686); also: potency is read from the fitted curve at half-maximal effect
[8] = qHTS assay to test for compound auto fluorescence at 460 nm (blue) in HepG2 cells (AID 720687); also: potency is read from the fitted curve at half-maximal effect
In short: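 HepG2 cells in MEM with 10% FBS, attached overnight at 37 C, were exposed to compound or DMSO for 1 hr at 37 C, 5% CO2. Blue fluorescence was read at 405/460 nm, with triamterene as reference fluorophore.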

[9] = target: Glucocorticoid receptor (Homo sapiens) (UniProt P04150); test: qHTS assay to identify small molecule agonists of the glucocorticoid receptor (GR) signaling pathway (AID 720691; active = well fitted activation curve with a large enough effect in the signal ratio in the repeat runs, not every such curve was filed as active; the % refers to the signal ratio)
In short: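 Reporter read-out: fluorescence intensity following 2 h room-temperature LiveBLAzer B/G FRET substrate loading. Prior step: GR-bla HeLa cells held 4 h, then treated 18 h at 37 C.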

[10] = target: Glucocorticoid receptor (Homo sapiens) (UniProt P04150); test: qHTS assay to identify small molecule antagonists of the glucocorticoid receptor (GR) signaling pathway (AID 720692; active = well fitted inhibition curve with a large enough effect in the signal ratio in the repeat runs, not every such curve was filed as active; the % refers to the signal ratio)
In short: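 Dexamethasone (5 nM final) stimulated a stably integrated GRE-beta-lactamase reporter in HeLa cells during 18 h co-incubation with compounds; signal was quantified as fluorescence intensity of B/G FRET substrate after 2 h.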
Tags tell the direction and shape of the fitted curve or compound fluorescence and quenching.

Chain of Glucocorticoid receptor (Homo sapiens) (P04150 whole entry, looked up): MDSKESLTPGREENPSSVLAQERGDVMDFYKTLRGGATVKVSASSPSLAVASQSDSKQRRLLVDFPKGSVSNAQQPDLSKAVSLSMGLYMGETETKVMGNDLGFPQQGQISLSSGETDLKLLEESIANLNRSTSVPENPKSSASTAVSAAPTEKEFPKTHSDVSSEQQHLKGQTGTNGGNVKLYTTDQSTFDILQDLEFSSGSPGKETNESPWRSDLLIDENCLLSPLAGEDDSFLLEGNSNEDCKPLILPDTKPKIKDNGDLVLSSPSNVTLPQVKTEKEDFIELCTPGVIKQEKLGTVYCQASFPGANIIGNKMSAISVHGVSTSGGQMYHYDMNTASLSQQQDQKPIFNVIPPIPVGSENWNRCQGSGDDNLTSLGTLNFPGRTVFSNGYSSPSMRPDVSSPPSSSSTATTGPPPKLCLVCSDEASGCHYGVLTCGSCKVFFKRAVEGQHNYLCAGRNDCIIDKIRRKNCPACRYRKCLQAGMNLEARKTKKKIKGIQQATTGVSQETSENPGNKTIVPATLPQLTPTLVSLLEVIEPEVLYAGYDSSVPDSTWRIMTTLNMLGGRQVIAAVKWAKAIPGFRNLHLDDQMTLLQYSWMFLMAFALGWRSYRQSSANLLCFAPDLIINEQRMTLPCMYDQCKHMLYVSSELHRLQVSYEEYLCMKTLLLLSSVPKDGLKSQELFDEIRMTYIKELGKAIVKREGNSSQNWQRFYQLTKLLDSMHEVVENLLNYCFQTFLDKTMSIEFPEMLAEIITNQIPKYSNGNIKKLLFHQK

Row | Structure (SMILES) | Potency [1] | Potency [2] | Potency [3] | Potency [4] | Potency [5] | Potency [6] | Potency [7] | Potency [8] | Potency [9] | Potency [10]
1 | Nc1c2c(nc3ccccc13)CCCC2 | inactive | inactive | inactive | inactive | inactive | inactive | inactive | inactive |  | 
2 | CN(C)CCOC(C)(c1ccccc1)c1ccccn1 (stereo not given) | inactive | inactive | inactive | inactive | inactive | inactive | inactive | inactive |  | 
3 | C1CCC(C(CC2CCCCN2)C2CCCCC2)CC1 (stereo not given) | inactive | inactive | inactive | inactive | inactive | inactive | inactive | inactive |  | 
4 | C[C@](N)(Cc1ccc(O)c(O)c1)C(=O)O | inactive | inactive | inactive | inactive | inactive | inactive | inactive | inactive |  | 
5 | CN1CCC[C@H]1c1cccnc1 | inactive | inactive | inactive | inactive | inactive | inactive | inactive | inactive |  | 
6 | O=C(O)CC(O)C(=O)O (stereo not given) | inactive | inactive | inactive | inactive | inactive | inactive | inactive | inactive |  | 
7 | CCN(Cc1c(F)cccc1Cl)c1c([N+](=O)[O-])cc(C(F)(F)F)cc1[N+](=O)[O-] | inactive | inactive | inactive | inactive | inactive | inactive | inactive | inactive |  | 
8 | O=C1NS(=O)(=O)c2ccccc21 | inactive | inactive | inactive | inactive | inactive | inactive | inactive | inactive |  | 
9 | CCCCCCCCCCCCCCCC[N+](C)(C)Cc1ccccc1 | inactive | inactive | inactive | inactive | inactive | inactive | inactive | inactive |  | 
10 | C=CCc1ccc(O)c(OC)c1 | inactive | inactive | inactive | inactive | inactive | inactive | inactive | inactive |  | 
11 | Cc1ncc([N+](=O)[O-])n1CCO | inactive | inactive | inactive | inactive | inactive | inactive | inactive | inactive |  | 
12 | CN1[C@@H]2CC(OC(=O)[C@H](CO)c3ccccc3)C[C@H]1[C@@H]1O[C@@H]12 (stereo not given in full) | inactive | inactive | inactive | inactive | inactive | inactive | inactive | inactive |  | 
13 | O=C1OC2(c3ccccc31)c1cc(Br)c(O)c(Br)c1Oc1c2cc(Br)c(O)c1Br | 11.2 µM [fluorescent] (active) and 28.2 µM [fluorescent] (active) | inactive | 11.2 µM [fluorescent] (active) and 17.8 µM [fluorescent] (active) | 4.47 µM [fluorescent] (active) and 3.55 µM [fluorescent] (active) | 3.16 µM [fluorescent] (active) and 2.82 µM [fluorescent] (active) and 2.51 µM [fluorescent] (active) | inactive | 10 µM [fluorescent] (active) and 20 µM [fluorescent] (active) | inactive |  | 
14 | CC(=O)C(=O)O | inactive | inactive | inactive | inactive | inactive | inactive | inactive | inactive |  | 
15 | Cc1cn([C@H]2C=C[C@@H](CO)O2)c(=O)[nH]c1=O | inactive | inactive | inactive | inactive | inactive | inactive | inactive | inactive |  | 
16 | Cc1ccc(S(=O)(=O)O)cc1 | inactive | inactive | inactive | inactive | inactive | inactive | inactive | inactive |  | 
17 | COc1ccc2cc(S(=O)(=O)N[C@H](CC(=O)N[C@H](Cc3ccc(CN4[C@H](C)CCC[C@@H]4C)cc3)C(=O)N(C)C(C)C)c3ccc4c(c3)OCO4)ccc2c1 | inactive | inactive | inactive | inactive | inactive | inactive | inactive | inactive |  | 
18 | CCCCCCCCCCCC[N+](C)(C)Cc1ccccc1 | inactive | inactive | inactive | inactive | inactive | inactive | inactive | inactive |  | 
19 | CC1(C)S[C@@H]2[C@H](NC(=O)[C@H](N)c3ccccc3)C(=O)N2[C@H]1C(=O)O | inactive | inactive | inactive | inactive | inactive | inactive | inactive | inactive |  | 
20 | CS(=O)(=O)OCCCCOS(C)(=O)=O | inactive | inactive | inactive | inactive | inactive | inactive | inactive | inactive |  | 
21 | NC1CCCCC1 | inactive | inactive | inactive | inactive | inactive | inactive | inactive | inactive |  | 
22 | CC/C(=C(\c1ccccc1)c1ccc(OCCN(C)C)cc1)c1ccccc1 | inactive | inactive | inactive | inactive | inactive | inactive | inactive | inactive |  | 
23 | Oc1ccccc1 | inactive | inactive | inactive | inactive | inactive | inactive | inactive | inactive |  | 

Row | Structure (SMILES) | Potency [1] | Potency [2] | Potency [3] | Potency [4] | Potency [5] | Potency [6] | Potency [7] | Potency [8] | Potency [9] | Potency [10]
24 | CCCCC1(COC(=O)CCC(=O)O)C(=O)N(c2ccccc2)N(c2ccccc2)C1=O | inactive | inactive | inactive | inactive | inactive | inactive | inactive | inactive |  | 
25 | CC(C)C(=O)Nc1ccc([N+](=O)[O-])c(C(F)(F)F)c1 | inactive | inactive | inactive | inactive | inactive | inactive | inactive | inactive |  | 
26 | CCCc1cc(=O)[nH]c(=S)[nH]1 | inactive | inactive | inactive | inactive | inactive | inactive | inactive | inactive |  | 
27 | CC(O)(P(=O)(O)O)P(=O)(O)O | inactive | inactive | inactive | inactive | inactive | inactive | inactive | inactive |  | 
28 | CCCCC(CC)C(=O)O (stereo not given) | inactive | inactive | inactive | inactive | inactive | inactive | inactive | inactive |  | 
29 | CN[C@H]1CC[C@@H](c2ccc(Cl)c(Cl)c2)c2ccccc21 | inactive | inactive | inactive | inactive | inactive | inactive | inactive | inactive | inactive | 
30 | CN(N=O)C(=O)N[C@@H]1[C@@H](O)[C@H](O)[C@@H](CO)O[C@@H]1O | inactive | inactive | inactive | inactive | inactive | inactive | inactive | inactive | inactive | inactive
31 | CN1CCc2cccc3c2[C@H]1Cc1ccc(O)c(O)c1-3 | inactive | inactive | inactive | inactive | inactive | inactive | inactive | inactive | inactive | inactive
32 | Cc1cc(=O)oc2cc(O)ccc12 | inactive | 10 µM (active) and 39.8 µM (active) and 35.5 µM (active) | inactive | inactive | inactive | 10 µM [fluorescent] (active) and 39.8 µM [fluorescent] (active) | inactive | 10 µM [fluorescent] (active) and 39.8 µM [fluorescent] (active) |  | 
33 | O=C(O)c1ccccc1 | inactive | inactive | inactive | inactive | inactive | inactive | inactive | inactive |  | 
34 | O=CC(=O)c1ccccc1 | inactive | inactive | inactive | inactive | inactive | inactive | inactive | inactive | inactive | inactive
35 | C1=CC2C3C=CC(C3)C2C1 (stereo not given) | inactive | inactive | inactive | inactive | inactive | inactive | inactive | inactive | inactive | 
36 | Nc1ccc([N+](=O)[O-])cc1O | inactive | inactive | inactive | inactive | inactive | inactive | inactive | inactive | inactive | 
37 | COc1ccc(OC(F)(F)F)cc1CN[C@H]1CCCN[C@H]1c1ccccc1 | inactive | inactive | inactive | inactive | inactive | inactive | inactive | inactive | inactive | 
38 | O=S1(=O)OC(c2ccc(O)cc2)(c2ccc(O)cc2)c2ccccc21 | inactive | inactive | inactive | inactive | inactive | inactive | inactive | inactive |  | 
39 | COc1ccc(C(Cl)=C(c2ccc(OC)cc2)c2ccc(OC)cc2)cc1 | inactive | inactive | inactive | inactive | inactive | inactive | inactive | inactive | inactive | 
40 | CCOC(N)=O | inactive | inactive | inactive | inactive | inactive | inactive | inactive | inactive |  | 
41 | F[B-](F)(F)F | inactive | inactive | inactive | inactive | inactive | inactive | inactive | inactive |  | 
42 | CCN(CC)C(=O)c1cccc(C)c1 | inactive | inactive | inactive | inactive | inactive | inactive | inactive | inactive | inactive | inactive
43 | C=C(C)C(=O)OCC(C)O (stereo not given) | inactive | inactive | inactive | inactive | inactive | inactive | inactive | inactive | inactive | inactive
44 | CC(C)c1c(C(=O)Nc2ccccc2)c(-c2ccccc2)c(-c2ccc(F)cc2)n1CC[C@@H](O)C[C@@H](O)CC(=O)O | inactive | inactive | inactive | inactive | inactive | inactive | inactive | inactive | inactive | 
45 | CC(=O)CC(c1ccccc1)c1c(O)c2ccccc2oc1=O (stereo not given) | inactive | inactive | inactive | inactive | inactive | inactive | inactive | inactive |  | 
46 | NC(=O)n1c(O)c(C(=O)c2cccs2)c2cc(Cl)ccc21 | inactive | inactive | inactive | inactive | inactive | inactive | inactive | inactive | inactive | 
